Sampled rows, rich in hits. Any-hit rate of the full collection: about 11%.
HPGD inh: blocks human HPGD enzyme activity; purified HPGD, NADH fluorescence kinetic, PGE2 substrate; Potency, µM, usual class: inhibitors; 150,000 tested, 4.3% active; AID 894; active = well fitted inhibition curve with a large enough effect, not every such curve was filed as active; inconclusive = small, poorly fitted or top-dose-only effect, or another doubt; inactive = no such curve, though single readings can be large or run the other way
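20 nM HPGD preincubated 15 min at room temperature with compound in 50 mM Tris-HCl pH 8, 0.01% Tween 20. Started with 1 mM NAD+ and 30 uM prostaglandin E2; NADH fluorescence (360/450 nm) read 5 times over 30-s intervals, last minus first.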
HTT aggregate: mutant huntingtin aggregation inhibition; PC12 HttQ103-GFP aggregates, Acumen cytometry, 40 h; Potency, µM (titrated, usually from 46.1 µM), usual class: inhibitors; 220,000 tested, 1.1% active; AID 1688; also: nearly all actives have a fitted effect of over 60% in size
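Huntingtin Q103 exon 1–GFP aggregates in induced PC12 cells (100 nM tebufenozide) were quantified by cytometry from lysates, with compounds dosed in titration.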
PNC assembly inh: inhibitors of perinucleolar compartment assembly; AID 2417; activity change (PNC), negative = inhibition, % at 10 µM; PC3M PTB-GFP, PNC prevalence imaging, 16 h; active compounds read low; 140,000 tested, 3.1% active;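 active = readout at or below -70, meaning at least 70% loss of cells showing the perinucleolar compartment, a nuclear body marking cancer cells; inconclusive = readout between -30 and a set limit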
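Read-out is percentage of cells bearing a perinucleolar compartment, from automated 20x imaging of fixed, Hoechst-stained PC3M PTB-GFP cells. Cells were seeded 4 h, then exposed 16 h to compound (23 nl of library stock) in duplicate plates.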
ALDH1A1 inh: inhibitors of human aldehyde dehydrogenase 1A1. Potency, µM (doses to about 75.3 µM), most hits filed as inhibitors. AID 1030. 220,000 tested, 7.3% active. Purified ALDH1A1, NADH fluorescence, propionaldehyde substrate; active = well fitted inhibition curve with a large enough effect, not every such curve was filed as active; inconclusive = small, poorly fitted or top-dose-only effect, or another doubt; inactive = no such curve, though single readings can be large or run the other way
HTT cytoprotect: cytoprotection in Huntington HTT-Q103 PC12 cell model | Potency, µM (titrated, usually from 56.4 µM), usual class: activators | PC12 HTT-Q103 induced, cytoprotection, ATP luminescence, 40 h | 230,000 tested, 0.14% active; also: nearly all actives have a fitted effect of over 45% in size
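Compounds added alongside 100 nM tebufenozide, which induces toxic Q103 huntingtin exon 1-GFP in stable PC12 cells; surviving cells quantified by luminescent ATP measurement. Medium: phenol red-free DMEM, 5% equine and 5% calf serum.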
CBFb-RUNX1 inh: blocks binding between human CBF-beta and RUNX1; Q01196+Q13951; AlphaScreen CBFb-His/RUNX1-biotin binding, biochemical; Potency, µM (top dose mostly 59.8 µM), most hits filed as inhibitors; 230,000 tested, under 10 active; AID 1477
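CBFb-His/RUNX1-biotin, 30 nM each, preincubated 20 min RT; compound 15 min RT; Ni + streptavidin beads 50 ng each, 90 min RT; AlphaScreen read.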
Of the large screens only hits and unclear results are named; the others gave an inactive call. Unless noted, calls follow the shape of the dose curve; as a rule, active = well fitted curve in the direction sought with a large enough effect; inconclusive = small, poorly fitted or top-dose-only effect, or another doubt; inactive = no such curve, though single readings can be large; an effect the other way counts as inactive or inconclusive.

CCn1c(CSc2nc(C)cc(C)n2)nnc1SCC(=O)Nc1cccc2ccccc12	PNC assembly inh -107
COc1cccc(C2C3=C(Nc4[nH]n(-c5ccccc5)c(=O)c42)c2ccccc2C3=O)c1 (configuration not stated)	PNC assembly inh inconclusive, ALDH1A1 inh 20µM, CBFb-RUNX1 inh inconclusive
Cc1cc(C)cc(N2C(=O)CC(Sc3ncn[nH]3)C2=O)c1 (configuration not stated)	ALDH1A1 inh 2µM (no result: HPGD inh, PNC assembly inh)
O=C(Nc1nc(-c2ccc([N+](=O)[O-])cc2)cs1)c1c(F)cccc1F	none (no result: HPGD inh, PNC assembly inh)
Cc1sc2nc(SCC(=O)NCc3cccs3)[nH]c(=O)c2c1C	HPGD inh 25µM
Cc1ccc(S(=O)(=O)Nc2cccc3ccc[n+](C)c23)cc1	none (no result: HPGD inh, HTT aggregate, PNC assembly inh, ALDH1A1 inh, HTT cytoprotect)
CSCCC(NC(=O)c1ccc(Cl)cc1)C(=O)OCC(=O)c1ccc[nH]1 (configuration not stated)	PNC assembly inh -119
CCc1c(C)sc(NC(=O)c2cc(C)no2)c1C#N	HPGD inh 32µM, ALDH1A1 inh 13µM
COc1nc(OC)nc(N2CCC(C(=O)Nc3cccc4c3CCCC4)CC2)n1	none
COc1cccc(Nc2nc(N)c([N+](=O)[O-])c(NCc3ccccc3)n2)c1	none (no result: HPGD inh, PNC assembly inh, ALDH1A1 inh)
c1ccc2c(c1)oc1c(NCCN3CCOCC3)ncnc12	PNC assembly inh inconclusive
O=C(O)C1CC2(C1)CC(C(=O)O)C2 (configuration not stated)	none (no result: HTT aggregate, PNC assembly inh, CBFb-RUNX1 inh)
CCOC(=O)CNc1oc(-c2ccccc2)nc1-c1ccccc1	HTT cytoprotect inconclusive (no result: HTT aggregate, PNC assembly inh)
CSc1nc(N)nc(SCC(=O)C(C)(C)C)c1C#N	HPGD inh 13µM, ALDH1A1 inh inconclusive
CC(C)(Oc1ccc(C2CCCc3ccccc32)cc1)C(=O)O (configuration not stated)	HTT cytoprotect inconclusive (no result: HPGD inh, PNC assembly inh, ALDH1A1 inh, CBFb-RUNX1 inh)
COC(=O)CNC(=O)c1cc(-c2ccncc2)nc2c(C)c(Cl)ccc12	ALDH1A1 inh 13µM (no result: HPGD inh, PNC assembly inh)
CCOc1c2ccc(C(=O)NCCc3ccc(C)cc3)cc2nn1CC	HPGD inh inconclusive, PNC assembly inh -113, ALDH1A1 inh inconclusive
COc1ccc(/C=C2/NC(=O)N(Cc3ccccc3F)C2=O)cc1OC	ALDH1A1 inh inconclusive (no result: HPGD inh, PNC assembly inh)
O=C(Nc1ccc2nn(-c3ccccc3)nc2c1)c1ccco1	HPGD inh inconclusive, PNC assembly inh -100
C/C(=C\c1ccco1)C1C(C#N)=C(N)Oc2n[nH]c(-c3ccc(C)cc3)c21 (configuration not stated)	HTT cytoprotect 3.5µM
CCCSc1cc(NCCOC(C)=O)c([N+](=O)[O-])c2nonc12	none
COc1ccc(C(=O)NCC(c2cccnc2)N2CCN(c3ccc(F)cc3)CC2)cc1OC (configuration not stated)	ALDH1A1 inh inconclusive
O=C(O)c1ccc(N[C@H](c2ccccc2)c2ccc3cccnc3c2O)cc1	HPGD inh inconclusive, ALDH1A1 inh 3.98µM (no result: HTT aggregate, PNC assembly inh, CBFb-RUNX1 inh)
NCCC[C@@H](CC(=O)N[C@@H]1CCCC[C@H]1C(=O)N[C@H](CC(=O)N[C@@H](CCC(=O)O)CC(=O)O)Cc1ccccc1)NC(=O)C[C@H](CO)NC(=O)[C@@H]1CNCC[C@H]1N	none (no result: HTT aggregate, PNC assembly inh)
COC(=O)/C=C\c1cc(O)ccc1O	HPGD inh 2.2µM, ALDH1A1 inh inconclusive (no result: HTT aggregate, PNC assembly inh)
CSc1nc(-c2ccc(Cl)cc2Cl)[nH]c(=O)c1C#N	HPGD inh 2.51µM, PNC assembly inh inconclusive
CCSc1ccc2cc(OC)ccc2[n+]1CC	HTT aggregate 8.9µM, ALDH1A1 inh inconclusive (no result: HPGD inh, PNC assembly inh)
CC1(C)CC(=O)C2=C(C1)OC(N)=C(C#N)C2C#Cc1ccccc1 (configuration not stated)	HPGD inh 13µM, ALDH1A1 inh 1µM
COCC1CCN(Cc2nc(-c3cccs3)no2)C1 (configuration not stated)	ALDH1A1 inh 28.2µM (no result: HPGD inh, PNC assembly inh)
Cc1cc(C(=O)Nc2sc(C)c(C)c2C#N)no1	PNC assembly inh inconclusive, ALDH1A1 inh 13µM
O=c1c(O)c(-c2cc(O)c(O)c(O)c2)oc2cc(O)cc(O)c12	HPGD inh 7.94µM, ALDH1A1 inh 3.55µM, CBFb-RUNX1 inh inconclusive (no result: HTT aggregate, PNC assembly inh)
COc1ccccc1OCCC(=O)OCC(=O)NC(C)c1ccccc1 (configuration not stated)	PNC assembly inh -84
O=C(N=Nc1c(O)[nH]c2ccc([N+](=O)[O-])cc12)c1ccccc1[N+](=O)[O-]	none (no result: HPGD inh, PNC assembly inh, ALDH1A1 inh)

Screening results deposited in PubChem BioAssay by National Center for Advancing Translational Sciences (NCATS).
